Experimental data taken from PubChem BioAssay (NCI).
Compounds without any hit were thinned out: in the full panel of roughly 83,000, 20% have a hit.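 Results are percent growth after 48 hours of single-concentration exposure. 100 means growth as in untreated cells, lower positive values show inhibition; negative values down to -100 show cell death.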 Unmarked numbers belong to inactive results. Active and inactive are the calls of the source. How the source made its calls: active means growth percent below 10; inactive means the rest.

Tests used:
Assay in all cases: NCI-60 one-dose screen, 48 h (100 = growth as untreated, 0 = no growth, -100 = all killed)
Conditions in all cases: 10 µM unless noted
NCI-H23 lung = tested on: NCI-H23 lung
NCI-H226 lung = tested on: NCI-H226 lung
NCI-H322M lung = tested on: NCI-H322M lung
HOP-62 NSCLC = tested on: HOP-62 NSCLC
NCI-H460 lung = tested on: NCI-H460 lung
NCI-H522 lung = tested on: NCI-H522 lung
A549/ATCC NSCLC = tested on: A549/ATCC NSCLC
786-0 renal = tested on: 786-0 renal
COLO 205 colon = tested on: COLO 205 colon
DU-145 prostate = tested on: DU-145 prostate
K-562 leukemia = tested on: K-562 leukemia
MALME-3M melanoma = tested on: MALME-3M melanoma
MDA-MB-231 breast = tested on: MDA-MB-231 breast
SF-268 CNS = tested on: SF-268 CNS
SF-295 CNS = tested on: SF-295 CNS
SF-539 CNS = tested on: SF-539 CNS
UACC-257 melanoma = tested on: UACC-257 melanoma
M14 melanoma = tested on: M14 melanoma
RXF 393 renal = tested on: RXF 393 renal

SMILES | growth (NCI-H23 lung) | growth (NCI-H226 lung) | growth (NCI-H322M lung) | growth (HOP-62 NSCLC) | growth (NCI-H460 lung) | growth (NCI-H522 lung) | growth (A549/ATCC NSCLC) | growth (786-0 renal) | growth (COLO 205 colon) | growth (DU-145 prostate) | growth (K-562 leukemia) | growth (MALME-3M melanoma) | growth (MDA-MB-231 breast) | growth (SF-268 CNS) | growth (SF-295 CNS) | growth (SF-539 CNS) | growth (UACC-257 melanoma) | growth (M14 melanoma) | growth (RXF 393 renal)
CCCCn1c(O)c(N=Nc2nc(-c3cc4ccccc4oc3=O)cs2)c2cc(Br)ccc21 | 98.3% | 99.2% | 102% | 110% | 114% | 101% | 97.8% | 106% | 140% | 108% | 105% | 105% | 106% | 97% | 105% | 103% | 103% | 112% | 
O=C(COc1ccc2c(c1)CCCC(=O)N2)NCc1ccccc1 | 94.5% | 93.9% | 112% | 92.5% | 104% | 89.1% | 103% | 101% | 106% | 113% | 43.4% | 95.6% | 82.4% | 97.5% | 90.8% | 87.3% | 98% | 83% | 93.2%
O=C(O)c1ccc(-c2ccc(/C=N/NC(=O)c3[nH]c4ccc(Br)cc4c3-c3ccccc3)o2)cc1 | 18.3% | 44.3% | 37.5% | 9.47% (active) | 7.72% (active) | -33.8% (active) | 49.5% | 19.5% | 29.3% | 38.8% | 7.51% (active) | 34.6% |  | 10.5% | 6.58% (active) | -36.9% (active) | 45.5% | 0.786% (active) | -1.82% (active)
COc1ccc(/C=C2\C(=O)Nc3ccc(Cl)cc32)cc1OCc1ccccn1 | 31.6% | 15.6% | 56% | 14.6% | 26.4% | 81.1% | 41% | -18.6% (active) | 77.8% | 57.5% | 51.6% | 38.2% |  | 44% | 38.4% | -9.35% (active) | 72.6% | 52.8% | 2.03% (active)
COc1c(F)ccc(C(=O)Nc2ccc3nc(NC(=O)C4CCCN(S(=O)(=O)c5ccc(C#N)cc5)C4)sc3c2)c1F (stereo not given) | 88.9% | 90.3% | 101% | 104% | 96.8% | 85.7% | 91.6% | 75.5% | 96.9% | 95.7% | 62.6% | 97.5% | 99.1% | 93.5% | 90.1% | 73.1% | 87.1% | 92.7% | 46.7%
CSc1ccc(C(=O)Nc2ccc3nnn(/C(C#N)=C/c4ccccn4)c3c2)cc1 | -77.8% (active) | -53.4% (active) | 57.9% | -5.88% (active) | -40.1% (active) | -84.6% (active) | 15% | -90.3% (active) | -66.2% (active) | -40.3% (active) | -9.85% (active) | -59.3% (active) |  | 30.5% | 34.8% | -92% (active) | -38.9% (active) | -73.2% (active) | -95.5% (active)
CC12CC[C@@H]3[C@]4(C)COC(c5cn[nH]c5-c5cccc(Br)c5)O[C@@H]4CC[C@@]3(C)[C@@H]1CC(C1=CCOC1=O)O2 (stereo not given in full) | 38% | 37.8% | 48.6% | 70.3% | 23.7% | 24.9% | 25% | 53.1% | 10.5% | 53.5% | 15% | 37.7% | 35.1% | 47% | 34.9% | 54.8% | 41.8% | 22.3% | 6.19% (active)
NS(=O)(=O)c1ccc(-n2cc(-c3cccc(NC(=O)c4cc(N5CCOCC5)cc(C(F)(F)F)c4)c3)nn2)cc1 | 54.7% | 26.2% | 71.4% | 12.9% | 64.3% | 38.2% | 76.7% | 44.9% | 76.9% | 83% |  | 54.1% | 37.4% | 41.1% | 54% | 19.3% | 66.3% | 78.8% | 
N#Cc1ccc(/C=N/NC(=O)c2[nH]c3ccc(Br)cc3c2-c2ccccc2)o1 | 3.75% (active) | 22.9% | 41.3% | 16.6% | 1.47% (active) | -36.4% (active) | 12.7% | -1.06% (active) | -25.2% (active) | 8.4% (active) | 2.28% (active) | 22% |  | 17.7% | 16% | -16.8% (active) | 13.6% | 12.1% | -2.8% (active)
CN(C)c1nc(NCCNS(=O)(=O)c2ccc(C(=O)/C=C/c3ccc(F)cc3)cc2)nc(Nc2ccc(F)cc2)n1 | -84% (active) | -74.4% (active) | -22.6% (active) | -71.2% (active) | -75.2% (active) |  | -56.4% (active) | -85.6% (active) | -85.7% (active) | -83.9% (active) | -21.9% (active) | -83.3% (active) | -93% (active) | -59% (active) | -78.3% (active) | -99.7% (active) | -80.6% (active) | -83% (active) | -97% (active)
CC1CCCCN1CCCNC(=O)N/C(N)=N/c1nc2ccccc2s1 (stereo not given) | 58.8% | 48.5% | 77% | 59.6% | 42.2% | 72.2% | 47.3% | 29.5% | -58.6% (active) | 72.1% | -27.6% (active) | -93.2% (active) |  | 49.7% | 15.3% | -60.9% (active) | -86.8% (active) | -85.2% (active) | 5.45% (active)
CCCCSc1nc(Nc2ccc(C(C)=O)cc2)c(C#N)c(-c2ccc(OC)cc2)n1 | 60.8% | 31.3% | 75.4% | 73.9% | 27.6% | 87.8% | 45.5% | -12.4% (active) | 82.3% | 88.5% | 69.6% | 77.2% | 60.6% | 63.1% | 47.6% | 25.9% | 104% | 91.8% | 
CC(=O)Nc1cccc(Nc2nc(NCc3ccccc3)c3ccccc3n2)c1 | -86.3% (active) | -84.3% (active) | -97.2% (active) | -90.8% (active) | -79.5% (active) | -83.8% (active) | -69% (active) | -89.1% (active) | -93.9% (active) | -93.7% (active) | -59% (active) | -94.2% (active) |  | -72.8% (active) | -98.9% (active) | -98% (active) | -83.6% (active) | -86.5% (active) | -95.2% (active)
N#Cc1c(-c2ccccc2Cl)cc(-c2ccc3ccccc3c2)[nH]c1=O | 38.8% | -24.5% (active) | 28.1% | -7.48% (active) | -13.8% (active) | 85% | 17.5% | -40.9% (active) | 108% | 49% | 62% | 12.9% |  | 22.5% | 1.62% (active) | 16.5% | 70.3% | 25.1% | -6.69% (active)
Cn1nc(C(F)(F)F)cc1-c1cc(Cl)c(COc2ccc(Cl)cc2)c(-c2ccc(Cl)c(C(F)(F)F)c2)c1O | -46.7% (active) | -39.5% (active) | 6.41% (active) | -40.9% (active) | -48.1% (active) | -27.7% (active) | 2.95% (active) | -63.5% (active) | -83.2% (active) | 8.66% (active) | 1.2% (active) | -52.4% (active) |  | -0.375% (active) | -70.8% (active) | -77.9% (active) | -31.4% (active) | -67% (active) | -47.7% (active)
CCOC(=O)c1ccc(Nc2nc(NN)nc(-c3ccc(OC)cc3)c2C#N)cc1 | 115% | 112% | 123% | 109% | 109% | 103% | 105% | 99.3% | 116% | 113% | 1.69% (active) | 92.4% | 85.1% | 98.2% | 111% | 110% | 46% | 71.6% | 124%
COc1ccc(-c2ccnc(SCc3cc4ccccc4[nH]c3=O)n2)cc1 | 76.1% | 63.5% | 82.5% | 32.3% | 33.6% | 46.9% | 61% | 71% | 77.5% | 81.2% | 11.1% | 65.9% | 59.1% | 87.7% | 50.3% | 50% | 79.5% | 44.8% | 40.2%
